High-throughput results as filed in PubChem BioAssay.
Compounds with a hit are over-represented: about 1.4% of the library has one in this group of screens.
BCLXL inh: inhibitors of human Bcl-xL. GST-Bcl-xL / FITC-Bim BH3 peptide fluorescence polarization. 320,000 tested, 0.7% active. inhibition, % at 10.9 µM. Q07817;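 active means inhibition above the mean of all tested compounds plus 3 SD, cutoff set per campaign, cut at about 30% in these data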;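 further: 0% = DMSO wells and 100% = unlabeled Bim-BH3 peptide competitor; inhibitors lower millipolarization by displacing the labeled peptide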
Target sequence (Q07817 whole entry, looked up): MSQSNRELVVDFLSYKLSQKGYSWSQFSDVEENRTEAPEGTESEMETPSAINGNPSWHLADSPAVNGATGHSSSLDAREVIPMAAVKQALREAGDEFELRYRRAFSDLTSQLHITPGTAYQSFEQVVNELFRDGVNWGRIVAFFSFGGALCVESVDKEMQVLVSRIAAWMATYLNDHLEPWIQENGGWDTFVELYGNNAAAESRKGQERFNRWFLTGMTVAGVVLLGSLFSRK
MCL1-BIM inh: inhibitors of human MCL1 binding to BIM-BH3 peptide; Q07820; GST-MCL1 / FITC-Bim-BH3 fluorescence polarization; inhibition, % at 10.9 µM; 320,000 tested, 0.68% active; AID 2057;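 active means inhibition above the mean inhibition of all tested compounds plus 3 SD, set per campaign, cut at about 40% in these data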;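 further: 0% = DMSO wells and 100% = unlabeled Bim-BH3 peptide control; higher means more loss of mP so more displacement of Bim peptide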
GLD-1 TGE inh: GLD-1-TGE RNA interaction inhibition (C. elegans) | Q17339 | purified GLD-1 + fluorescein TGE RNA, fluorescence polarization | 320,000 tested, 0.44% active | AID 2280 | inhibition, % at 5.96 µM;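 active means percent inhibition above a per-plate cutoff, the plate mean of test compounds plus 3 SD, cut at about 30% in these data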;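 further: 0% = DMSO wells with GLD-1 and probe and 100% = wells lacking GLD-1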
MEX-5 binding: C. elegans MEX-5 TCR-2 RNA binding activity; 300,000 tested, 0.38% active; activity score (negative = inhibition of binding), % at 10 µM; Q9XUB2; MEX-5/FITC-TCR2 RNA binding, fluorescence polarization; active compounds read low;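 active means inhibition past about -25% in most replicates, and total fluorescence under double the plate's negative control median, limit read from the data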;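 further: 0% = DMSO and -100% = 5 µM competing unlabeled TCR2 RNA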
E coli Lon inh: E. coli protease La inhibition | P0A9M0 | inhibition, % at 7.94 µM | 360,000 tested, 0.42% active | purified E. coli Lon protease, fluorescence polarization; in the data active means inhibition above about 13%, passing the limit was not always enough;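 further: 0% = enzyme with probe and DMSO and 100% = no enzyme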
An asterisk follows results filed as active; ? = inconclusive; . = no result shown.

SMILES	BCLXL inh	MCL1-BIM inh	GLD-1 TGE inh	MEX-5 binding	E coli Lon inh
CCN(CC)CCN1CCn2c3c(c4cc(C)ccc42)CCCC31 (configuration not stated)	36*	46*	10	-13	8
CC(C)N1CCc2c(sc(N)c2C#N)C1	47*	43*	-75	?	-64
CC1(C)Cc2c(cnn2-c2cccc(F)c2)C(NC(=O)CSc2ccccn2)C1 (configuration not stated)	6	5	-1	-44*	-3
Cc1ccc(S(=O)(=O)NNC(=S)NC(=O)c2ccc([N+](=O)[O-])cc2)cc1	15	17	0	-31*	5
CCn1c(SCC(=O)OC2CCCCC2)nnc1-c1ccncc1	3	6	-5	2	-7
CCCN1C(=O)/C(=C\C=C2\N(CC)c3ccccc3C2(C)C)SC1=S	.	.	.	1	-139
CC1(c2ccccc2)NC(=O)N(CC(=O)NCC2CCCO2)C1=O (configuration not stated)	0	0	8	.	3
Cc1ccc2c(ccc[n+]2CC(=O)c2ccccc2)c1	24	20	-20	-3	-2
O=C(NNC(=O)c1cc(Cl)ccc1[N+](=O)[O-])c1csc(N2CCOCC2)n1	2	0	6	-31*	-16
CCOc1ccc(N2C(=O)S/C(=C\c3cccn3C)C2=O)cc1	-4	-14	0	-30*	-26
Cc1ccccc1C(=O)Nc1ccnn1C1CCN(C(C)Cc2ccccc2F)CC1 (configuration not stated)	39*	42*	4	-15	3
CCOC(=O)c1ccc(N2C(=O)C3C(C2=O)C(C(=O)c2ccc(Cl)cc2)N2CCCC32)cc1 (configuration not stated)	58*	36	21	-6	-17
COc1ccc(N(CN2C(=O)C3CCCCC3C2=O)C(=O)c2ccco2)cc1 (configuration not stated)	5	2	5	-2	8
Cc1nc2sc(-c3ccccc3)cc2c(=O)n1N	12	-5	1	-32*	-7
CC(CN1CCC(n2nccc2NC(=O)c2ccccc2Cl)CC1)c1ccccc1 (configuration not stated)	33*	33	6	-18	12
CCc1nn(C)c2c(=O)c(=O)c2n(C)[nH]1	33*	38	24	-18	8
C=CCOc1ccc(C2C(C(=O)c3ccco3)=C(O)C(=O)N2c2nnc(C)s2)cc1 (configuration not stated)	33*	27	21	-7	0
Clc1cccc(CSc2nc3ccncc3[nH]2)c1	4	1	7	-52*	15
O=C(Nc1ccccc1)/C(=C/c1ccc([N+](=O)[O-])cc1)NC(=O)c1ccco1	4	2	-3	2	-15
CCCOc1ccc(N2C(=O)CC(NCCNc3ccc(S(=O)(=O)CC)cc3)C2=O)cc1 (configuration not stated)	59*	4	2	2	2
O=c1[nH]c(Nc2ccccc2Cl)cc2ccccc12	7	4	2	-1	-82
Oc1cc2c(cc1O)C1c3ccc(O)c(O)c3OCC1(O)C2 (configuration not stated)	34*	77*	35*	.	10
COc1cccc(NCc2cc3c(C(C)(C)C)nn(-c4ccccc4)c3[nH]c2=O)c1	-1	0	20	1	-2
CCCCC(=O)N/N=C/c1ccc(-c2ccc([N+](=O)[O-])cc2)o1	-21	-18	-1	-5	-1
O=C(NNc1ccccn1)C(=O)NNS(=O)(=O)c1ccc(F)cc1	-1	-1	-5	-31*	-5
SMILES	BCLXL inh	MCL1-BIM inh	GLD-1 TGE inh	MEX-5 binding	E coli Lon inh
CCc1ccc(C(=O)COC(=O)c2cc([N+](=O)[O-])ccc2N2CCOCC2)cc1	4	1	1	0	-1
CCOC(=O)C1(Cc2cccc(Cl)c2)CCCN(C(=O)c2cc(C)on2)C1 (configuration not stated)	.	.	.	0	4
COC(=O)c1c(NC(=O)CC2Nc3ccccc3NC2=O)sc(C)c1C (configuration not stated)	0	-4	-17	-32*	-21
CC12CCC(C(=O)NCc3ccccc3Cl)(CC1=O)C2(C)C (configuration not stated)	0	2	-9	-1	-6
Oc1ccc(-c2csc(Nc3ccccn3)n2)cc1O	27	22	5	-32*	1
COc1ccc(Cl)cc1NC(=O)CN1C(=O)NC(Cc2c[nH]c3ccccc23)C1=O (configuration not stated)	.	.	2	.	0
COC/C=C/C1=CC2=CC(=O)C(C)(OC(=O)c3cnc4ccccc4n3)C(=O)C2=CN1CCc1ccccn1 (configuration not stated)	52*	55*	32*	-15	.
CN(C)c1ccc(C(=O)OCC(=O)NCCCc2ccccc2)cc1	1	-6	0	1	-1
COc1ccc(-c2[nH]ncc2CN2CCC(OCc3ccccn3)CC2)c(F)c1	1	1	-5	0	-13
C#CCN1C(=O)S/C(=C/C=C/c2ccc(N(C)C)cc2)C1=O	55*	44*	-36	.	-363
Cc1ccc(S(=O)(=O)N2CCC(C(=O)OCC(=O)NC3(C#N)CCCCC3)CC2)cc1C	-4	-5	-2	4	-1
N=c1c(C(=O)NCCN2CCOCC2)cc2c(=O)n3ccccc3nc2n1CCc1ccccc1	14	4	14	-28*	-11
Cc1ccc(-c2cc(-c3ccc(F)cc3)c(C#N)c(N)n2)o1	23	31	21	0	-14
CCOc1ccc2[nH]c3ncccc3c(=O)c2c1	42*	52*	26	-13	26
Cc1cc(OC(=O)c2cccc(Cl)c2)c([N+](=O)[O-])c(=O)[nH]1	6	2	-7	-4	-2
COc1ccc(C(=O)c2sc3nc(-c4ccccc4)ccc3c2N)cc1	52*	40*	-43	-3	-113
Cc1nc(N=Nc2ccc(O)cc2)n[nH]1	1	1	-4	-29*	-7
COCCCNC(=O)c1ccccc1Oc1ccccc1	12	-5	0	-1	-4
O=C(NCc1ccccc1Cl)c1ccncc1	-1	-1	-1	4	1
